Sampled rows, rich in hits. Any-hit rate of the full collection: about 2.4%.
D2 ag-1: HTS Assay for Allosteric Agonists of the Human D2 Dopamine Receptor: Primary Screen for Agonists | D(2) dopamine receptor (Homo sapiens), P14416 | HEK293 T-REx D2 cells, calcium flux agonist mode | activation, % at 2 µM | actives 0.53% (n = 340,000) | AID 485358, 2010;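 active = activation over 3 SD above normal in the single-dose calcium agonist read, cut at about 30% in these data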; note: 0% is about no effect
Target sequence (P14416 whole entry, looked up): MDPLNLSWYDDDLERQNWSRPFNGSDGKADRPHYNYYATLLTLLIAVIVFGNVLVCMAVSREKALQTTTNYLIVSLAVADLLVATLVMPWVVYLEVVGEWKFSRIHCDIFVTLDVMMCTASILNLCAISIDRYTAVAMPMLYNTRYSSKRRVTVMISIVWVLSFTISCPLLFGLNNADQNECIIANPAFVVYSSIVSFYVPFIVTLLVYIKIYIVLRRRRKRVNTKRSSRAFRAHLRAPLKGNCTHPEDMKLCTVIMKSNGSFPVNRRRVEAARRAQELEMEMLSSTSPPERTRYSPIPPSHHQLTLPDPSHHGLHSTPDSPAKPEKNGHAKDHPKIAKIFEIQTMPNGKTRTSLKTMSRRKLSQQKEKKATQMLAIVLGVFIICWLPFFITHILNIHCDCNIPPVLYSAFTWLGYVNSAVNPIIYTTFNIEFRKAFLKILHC
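Tetracycline-induced HEK293 T-REx cells with force-coupled D2 receptor, plated overnight at 30 C, loaded with no-wash calcium dye. After a 10 s baseline, compound was pin-added and calcium flux read kinetically for 180 s; calcium rises flagged agonists.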
D2 PAM-1: Beta-Arrestin HTS for Positive Allosteric Modulators of the Human D2 Dopamine Receptor: Potentiators; DiscoveRx D2 beta-arrestin cells, luminescence, 90 min; 100% = 57 uM dopamine signal; potentiation, % (no concentration beside the values); actives 0.23% (n = 360,000); AID 624464, 2012; in the data active = potentiation above about 50%; inconclusive = mostly about 30% to 49%
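PathHunter D2 cells, attached overnight at 37 deg C, received compound in DMSO plus dopamine at EC20 (50 nM final) for 90 min at 37 deg C. Beta-arrestin recruitment was read as luminescence after 1 h with detection reagent at ambient temperature.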
D2 PAM-2: HTS Assay for Positive Allosteric Modulators of the Human D2 Dopamine Receptor: Primary Screen for Potentiators | AID 485347, 2010 | potentiation, % at 10 µM | HEK293 T-REx D2, calcium flux, EC20 dopamine potentiation | actives 0.34% (n = 340,000) | D(2) dopamine receptor (Homo sapiens), P14416;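 active = potentiation over 3 SD above the plate norm, cut at about 30% in these data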; note: 0% is about no effect
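Calcium flux readout, no-wash dye, 1 read/s. Inducible HEK293 Trex D2 line, overnight 30 C. Compound alone 180 s (agonist flags), then EC20 dopamine, another 180 s to score potentiation.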
D2 ag-2: Beta-Arrestin HTS for Positive Allosteric Modulators of the Human D2 Dopamine Receptor: Agonists; D(2) dopamine receptor (Homo sapiens), P14416; DiscoveRx PathHunter D2 beta-arrestin, luminescence, 90 min; 100% = 57 uM dopamine signal; activation, % (test concentration not listed); actives 0.084% (n = 360,000); AID 624465, 2012; in the data active = activation above about 40%; inconclusive = between about 15% and that limit
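Agonist mode: compounds alone added to overnight-plated D2 PathHunter cells for 90 min at 37 C, with 57 uM final dopamine (EC100) defining full response. Beta-arrestin recruitment detected by chemiluminescent reagent, read after 1 h at ambient temperature.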
D2 antag: HTS Assay for Allosteric Antagonists of the Human D2 Dopamine Receptor: Primary Screen for Antagonists | D(2) dopamine receptor (Homo sapiens), P14416 | HEK293 TREx D2 cells, calcium flux, dopamine EC80 | inhibition, % at 10 µM | actives 2% (n = 340,000) | AID 485344, 2010; in the data active = inhibition above about 30%; inactive = below that, where a call was filed; note: 0% is about no effect
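Tetracycline-induced HEK293 TREx cells expressing D2 receptor forced-coupled to calcium signalling, loaded with no-wash calcium dye. Compounds added and calcium flux read 180 s, then dopamine added at EC80 and read a further 180 s.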
D3 arrestin ag: qHTS of D3 Dopamine Receptor Agonist: D3 Dopamine Receptor B-arrestin Agonist Confirmatory Assay. shares compounds with D2 ag-1. DiscoveRx D3 beta-arrestin cells, luminescence, 90 min. Potency, µM (highest dose often 76.9 µM), without a hit: at the top dose activation, usual class: activators. actives 4% (n = 2,300);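 note: potency is the fitted concentration of half-maximal effect; 100% = dopamine control response; nearly all actives have a fitted effect of over 70% in size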
D2 ag-3: qHTS of D3 Dopamine Receptor Agonist: D2 Dopamine Receptor B-arrestin Agonist Counterscreen; DiscoveRx PathHunter D2 beta-arrestin, luminescence, 90 min; response scale: percent relative to full dopamine signal; AID 720507, 2013; actives 5.9% (n = 2,300); shares compounds with D2 ag-1; Potency, µM (titrated, usually from 76.9 µM), without a hit: at the highest dose activation, hits mostly activators; note: potency is the fitted concentration of half-maximal effect; % of control where 0% means no effect; nearly all actives have a fitted effect of over 70% in size
Starred values were filed as active, the others as inactive; ? = inconclusive; · = not tested or not shown. Unless noted, calls come from the whole dose curve; as a rule, active = well fitted activation curve with a large enough effect; inconclusive = small, poorly fitted or top-dose-only effect; inactive = flat fitted curve, though single readings scatter.

SMILES | D2 ag-1 | D2 PAM-1 | D2 PAM-2 | D2 ag-2 | D2 antag | D3 arrestin ag | D2 ag-3
COc1ccc([C@H]2CC(=O)C=C(c3ccc(O)cc3)C2)cc1OC | 14 | 10 | 9 | 1 | -10 | 16% | 9%
COc1ccc2c(c1)c1c(c(=O)n(-c3ccccc3C)c(=O)n1CC(=O)N1CCCC1)n2C | 0 | · | 5 | · | · | · | ·
COc1ccccc1NS(=O)(=O)c1cccc(C(=O)NCC(c2ccccc2OC)N2CCCC2)c1 (centres undefined) | 0 | -43 | -10 | -4 | 11 | · | ·
Cc1cc(=O)[nH]c2c(C)cc(S(=O)(=O)NCc3ccccc3)cc12 | 36* | 9 | -5 | 4 | 5 | -2% | -2%
COC(=O)CCN1CCC(c2cc(-c3cccc(C(F)(F)F)c3)n[nH]2)CC1 | 1 | -10 | -9 | -3 | -27 | · | ·
COc1ccc(CN2CCSCC2)c(OC)c1C | -1 | -11 | -6 | -4 | -17 | · | ·
CSc1nc2ccc(NC(=O)c3ccc(=O)n(C)n3)cc2s1 | 17 | -9 | -14 | 1 | 20 | 22% | 12%
CCOc1ccccc1NC(=O)NCc1noc2ccc(C)cc12 | -1 | · | 1 | · | · | · | ·
CCOC(=O)C1CCN(Cc2ccc(N(C)C)cc2)CC1 | 42* | -7 | -19 | 2 | 28 | -27% | 12%
O=C(CCc1ccccc1)N1CCc2c([nH]c3ccccc23)C1c1ccc(F)cc1 (centres undefined) | 2 | · | -11 | · | · | · | ·
CCN(CC(=O)Nc1ccc(NC(C)=O)cc1)C(=O)c1ccccc1SCC(=O)N1CCCC1 | · | 4 | · | 2 | · | -4% | -3%
Cc1cc(C(C)(C)C)cc(S(=O)(=O)NCCc2ccncc2)c1C | 2 | 2 | 4 | 1 | 1 | -2% | 0%
Cc1ccc(C(C)C)c(OCC(=O)N2CCC(c3nc4ccccc4o3)CC2)c1 | -1 | · | 1 | · | · | · | ·
O=S(=O)(c1ccc(Br)cc1)N1CCCN(Cc2ccccc2F)CC1 | 41* | -7 | -22 | -1 | -20 | -8% | -2%
COC(=O)c1cc(NC(=O)CC2Oc3ccccc3NC2=O)cc(C(=O)OC)c1 (centres undefined) | 26 | 2 | 4 | -1 | 2 | 0% | 0%
CC(CSc1nnnn1-c1ccccc1)Cn1c(N2CCCC2)nc2c1c(=O)[nH]c(=O)n2C (centres undefined) | 1 | -11 | 6 | -4 | -10 | · | ·
Cc1ccc(NC(=O)c2nc[nH]c2C(=O)NCCCCCNC(=O)OC(C)(C)C)cc1 | 0 | 6 | -14 | 5 | -3 | 12% | -1%
O=C(NCCCN1CCN(CCCNC(=O)c2cccc(Cl)c2)CC1)c1cccc(Cl)c1 | -1 | -24 | -11 | -2 | 2 | · | ·
COc1cccc(OCC(O)CN2CCN(c3ccc(F)cc3)CC2)c1 (centres undefined) | 34* | -13 | -20 | 1 | 80* | 10% | 3%
CCCCCCCCC(NC(=O)c1ccc(C#N)cc1)C(=O)NCCC (centres undefined) | 0 | -4 | -1 | -3 | 0 | -13% | -2%
CC(NC(=O)CCNC(=O)c1ccccc1Cl)c1ccc(-n2ccnc2)cc1 (centres undefined) | 0 | -1 | -4 | -1 | -26 | · | ·
CNc1c(NC(=O)c2cc(OC)cc(OC)c2)c(=O)oc2ccccc12 | 1 | · | -5 | · | · | · | ·
O=C(NN1C(=O)c2cc(Br)ccc2NC1c1ccccc1Cl)c1ccncc1 (centres undefined) | · | -20 | · | -4 | · | · | ·
O=c1c2oc3ccccc3c2n(Cc2cccc(F)c2)c(=O)n1Cc1ccco1 | 0 | · | 2 | · | · | · | ·
Fc1ccc(Nc2nc(SCc3cccc(F)c3)nc3ccccc23)cc1 | 1 | · | 3 | · | · | · | ·
SMILES | D2 ag-1 | D2 PAM-1 | D2 PAM-2 | D2 ag-2 | D2 antag | D3 arrestin ag | D2 ag-3
O=C(CC(c1cccs1)N1Cc2ccccc2C1=O)Nc1ccccc1 (centres undefined) | 0 | · | 1 | · | · | · | ·
Cc1ccc(CSCC(=O)N2CCN(Cc3ccc4c(c3)OCO4)CC2)cc1 | 45* | -11 | -13 | 2 | 15 | -11% | 4%
C(#Cc1ccccc1)CN1CCN(c2ccccn2)CC1 | 45* | -10 | -17 | 5 | 20 | 10% | 11%
Nc1nnc(SCC(=O)NNC(=O)c2ccccc2)s1 | 0 | -9 | -7 | -5 | 37* | · | ·
O=C(NCC(c1ccco1)N1CCN(c2ccccc2)CC1)C(=O)NC1CCCC1 (centres undefined) | 2 | -3 | -8 | 7 | -4 | 24% | 11%
COc1cccc(-c2nn3c(=O)cc(CN4CCN(S(=O)(=O)c5ccc(C)cc5)CC4)nc3s2)c1 | 1 | · | 11 | · | · | · | ·
Cc1ccc(C(=O)CCC(=O)NNC(=O)c2ccccc2O)cc1 | 0 | -1 | 10 | -2 | 10 | -5% | -2%
COC(=O)c1c(C)sc(-c2c(-c3ccc(F)cc3)[nH]c3[nH]c(=O)[nH]c(=O)c23)c1O | -2 | · | 17 | · | · | · | ·
CC(=O)c1cc2c(C)c(C(=O)c3ccccc3)oc2cc1O | 36* | -27 | -10 | -3 | -9 | 1% | -2%
CCOC(=O)c1c(C)[nH]c(C)c1S(=O)(=O)NCC(=O)N1CCN(c2cccc(C)c2)C(C)C1 (centres undefined) | 0 | · | 6 | · | · | · | ·
Brc1cccc(OCCCN2CCCCCC2)c1 | 0 | -23 | -31 | 1 | 14 | · | ·
CCN1CCN(S(=O)(=O)c2ccc(Cl)c(C(=O)NC3CC3)c2)CC1 | 1 | -6 | -7 | -3 | -53 | · | ·
Cc1sc2c(c1C)c(=O)n(-c1ccc(Cl)cc1)c(=O)n2Cc1c(F)cccc1Cl | 0 | · | -1 | · | · | · | ·
O=C(NCC(c1ccco1)N1CCN(c2ccccc2)CC1)c1ccco1 (centres undefined) | 12 | 10 | -8 | 13 | 40* | ? | ?
